The supplement of paper PMC12282887
± gives the standard deviation of the averaged measurements.

Key:
Assay in all cases: promoter activity interaction Z-score (Lux/OD deviation from empty-vector control); higher = stronger promoter induction by the compound
[1] = test system: E. coli BW25113 acrABp lux reporter
Summary of the method: (§1)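 Four 1:2 dilutions of each compound were tested in biological duplicates on E. coli BW25113 carrying low-copy luxCDABE promoter reporters, either wild type or deleted for one of three genes. Cultures of 40 µl LB Lennox in 384-well plates were kept at 37°C and read for OD600 and luminescence every 30 min for 12 h. Integration windows were 0–8 h for wild type and 1–9 h for deletion strains, and wells under 10% of the median growth value were discarded. The score is a Z-transformed residual of growth-normalised luminescence relative to a control fit.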

[2] = test system: E. coli BW25113 micFp lux reporter
Summary of the method: as §1

[3] = test system: E. coli BW25113 ompFp lux reporter
Summary of the method: as §1

[4] = test system: E. coli BW25113 robp lux reporter
Summary of the method: as §1

[5] = test system: E. coli BW25113 soxSp lux reporter
Summary of the method: as §1

[6] = test system: E. coli BW25113 tolCp lux reporter
Summary of the method: as §1

[7] = 0.11 µg/ml, genetic background: wild type
[8] = 0.11 µg/ml, genetic background: ΔmarA
[9] = 0.11 µg/ml, genetic background: Δrob
[10] = 0.11 µg/ml, genetic background: ΔsoxS
[11] = 0.21 µg/ml, genetic background: wild type
[12] = 0.21 µg/ml, genetic background: ΔmarA
[13] = 0.21 µg/ml, genetic background: Δrob
[14] = 0.21 µg/ml, genetic background: ΔsoxS
[15] = 0.43 µg/ml, genetic background: wild type
[16] = 0.43 µg/ml, genetic background: ΔmarA
[17] = 0.43 µg/ml, genetic background: Δrob
[18] = 0.43 µg/ml, genetic background: ΔsoxS
[19] = 0.86 µg/ml, genetic background: wild type
[20] = 0.86 µg/ml, genetic background: ΔmarA
[21] = 0.86 µg/ml, genetic background: Δrob
[22] = 0.86 µg/ml, genetic background: ΔsoxS

## Cc1ncc([N+](=O)[O-])n1CCO [Metronidazole]
[1]; [7]
  promoter activity interaction Z-score: 0.0148 ± 0.051
[1]; [8]
  promoter activity interaction Z-score: 0.993 ± 0.18
[1]; [9]
  promoter activity interaction Z-score: 0.102 ± 0.12
[1]; [10]
  promoter activity interaction Z-score: 0.194 ± 0.31
[1]; [11]
  promoter activity interaction Z-score: -0.197 ± 0.0096
[1]; [12]
  promoter activity interaction Z-score: -0.0386 ± 0.09
[1]; [13]
  promoter activity interaction Z-score: 0.0596 ± 0.14
[1]; [14]
  promoter activity interaction Z-score: 0.187 ± 0.31
[1]; [15]
  promoter activity interaction Z-score: -0.222 ± 0.18
[1]; [16]
  promoter activity interaction Z-score: 0.706 ± 0.8
[1]; [17]
  promoter activity interaction Z-score: -0.0336 ± 0.17
[1]; [18]
  promoter activity interaction Z-score: 0.0816 ± 0.12
[1]; [19]
  promoter activity interaction Z-score: 0.191 ± 0.025
[1]; [20]
  promoter activity interaction Z-score: 0.645 ± 0.49
[1]; [21]
  promoter activity interaction Z-score: 0.143 ± 0.34
[1]; [22]
  promoter activity interaction Z-score: -0.0136 ± 0.22
[2]; [7]
  promoter activity interaction Z-score: -0.0559 ± 0.11
[2]; [8]
  promoter activity interaction Z-score: -0.0152 ± 0.0074
[2]; [9]
  promoter activity interaction Z-score: 0.0206 ± 0.0032
[2]; [10]
  promoter activity interaction Z-score: -0.264 ± 0.11
[2]; [11]
  promoter activity interaction Z-score: -0.327 ± 0.068
[2]; [12]
  promoter activity interaction Z-score: -0.09496 ± 0.00031
[2]; [13]
  promoter activity interaction Z-score: -0.0735 ± 0.081
[2]; [14]
  promoter activity interaction Z-score: -0.0751 ± 0.037
[2]; [15]
  promoter activity interaction Z-score: -0.152 ± 0.26
[2]; [16]
  promoter activity interaction Z-score: -0.0333 ± 0.092
[2]; [17]
  promoter activity interaction Z-score: -0.000559 ± 0.02
[2]; [18]
  promoter activity interaction Z-score: -0.18 ± 0.06
[2]; [19]
  promoter activity interaction Z-score: -0.0833 ± 0.079
[2]; [20]
  promoter activity interaction Z-score: 0.00541 ± 0.1
[2]; [21]
  promoter activity interaction Z-score: -0.0861 ± 0.014
[2]; [22]
  promoter activity interaction Z-score: -0.189 ± 0.084
[3]; [7]
  promoter activity interaction Z-score: 0.217 ± 0.3
[3]; [8]
  promoter activity interaction Z-score: 0.187 ± 0.0061
[3]; [9]
  promoter activity interaction Z-score: -0.155 ± 0.074
[3]; [10]
  promoter activity interaction Z-score: -0.0733 ± 0.12
[3]; [11]
  promoter activity interaction Z-score: -0.138 ± 0.22
[3]; [12]
  promoter activity interaction Z-score: -0.0604 ± 0.18
[3]; [13]
  promoter activity interaction Z-score: 0.261 ± 0.17
[3]; [14]
  promoter activity interaction Z-score: 0.2636 ± 0.0018
[3]; [15]
  promoter activity interaction Z-score: -0.0385 ± 0.54
[3]; [16]
  promoter activity interaction Z-score: 0.144 ± 0.29
[3]; [17]
  promoter activity interaction Z-score: 0.609 ± 0.017
[3]; [18]
  promoter activity interaction Z-score: 0.11 ± 0.042
[3]; [19]
  promoter activity interaction Z-score: 0.547 ± 0.5
[3]; [20]
  promoter activity interaction Z-score: 1.12 ± 0.3
[3]; [21]
  promoter activity interaction Z-score: 0.862 ± 0.19
[3]; [22]
  promoter activity interaction Z-score: 0.815 ± 0.34
[4]; [7]
  promoter activity interaction Z-score: 0.061 ± 0.23
[4]; [8]
  promoter activity interaction Z-score: 0.425 ± 0.28
[4]; [9]
  promoter activity interaction Z-score: 0.355 ± 0.21
[4]; [10]
  promoter activity interaction Z-score: -0.235 ± 0.13
[4]; [11]
  promoter activity interaction Z-score: 0.165 ± 0.35
[4]; [12]
  promoter activity interaction Z-score: -0.111 ± 0.75
[4]; [13]
  promoter activity interaction Z-score: 0.8 ± 0.29
[4]; [14]
  promoter activity interaction Z-score: 0.979 ± 1.1
[4]; [15]
  promoter activity interaction Z-score: 0.177 ± 0.99
[4]; [16]
  promoter activity interaction Z-score: 0.7 ± 0.077
[4]; [17]
  promoter activity interaction Z-score: 0.452 ± 0.054
[4]; [18]
  promoter activity interaction Z-score: -0.0713 ± 0.41
[4]; [19]
  promoter activity interaction Z-score: 0.378 ± 0.83
[4]; [20]
  promoter activity interaction Z-score: 0.776 ± 0.22
[4]; [21]
  promoter activity interaction Z-score: 0.36 ± 0.24
[4]; [22]
  promoter activity interaction Z-score: 0.489 ± 0.32
[5]; [7]
  promoter activity interaction Z-score: 0.0487 ± 0.14
[5]; [8]
  promoter activity interaction Z-score: 0.0513 ± 0.066
[5]; [9]
  promoter activity interaction Z-score: -0.047 ± 0.051
[5]; [10]
  promoter activity interaction Z-score: -0.0356 ± 0.017
[5]; [11]
  promoter activity interaction Z-score: -0.0569 ± 0.11
[5]; [12]
  promoter activity interaction Z-score: -0.088 ± 0.048
[5]; [13]
  promoter activity interaction Z-score: 0.106 ± 0.0032
[5]; [14]
  promoter activity interaction Z-score: 0.0415 ± 0.21
[5]; [15]
  promoter activity interaction Z-score: 0.0827 ± 0.065
[5]; [16]
  promoter activity interaction Z-score: -0.0818 ± 0.06
[5]; [17]
  promoter activity interaction Z-score: 0.0852 ± 0.18
[5]; [18]
  promoter activity interaction Z-score: 0.0431 ± 0.011
[5]; [19]
  promoter activity interaction Z-score: 0.036 ± 0.026
[5]; [20]
  promoter activity interaction Z-score: -0.085 ± 0.049
[5]; [21]
  promoter activity interaction Z-score: -0.132 ± 0.058
[5]; [22]
  promoter activity interaction Z-score: 0.0974 ± 0.06
[6]; [7]
  promoter activity interaction Z-score: -0.237 ± 0.51
[6]; [8]
  promoter activity interaction Z-score: 0.544 ± 0.53
[6]; [9]
  promoter activity interaction Z-score: -0.201 ± 0.23
[6]; [10]
  promoter activity interaction Z-score: 0.183 ± 0.079
[6]; [11]
  promoter activity interaction Z-score: -0.938 ± 0.4
[6]; [12]
  promoter activity interaction Z-score: -0.0891 ± 0.26
[6]; [13]
  promoter activity interaction Z-score: 0.158 ± 0.57
[6]; [14]
  promoter activity interaction Z-score: -0.129 ± 0.43
[6]; [15]
  promoter activity interaction Z-score: -0.953 ± 0.17
[6]; [16]
  promoter activity interaction Z-score: 0.401 ± 1.3
[6]; [17]
  promoter activity interaction Z-score: -0.12 ± 0.26
[6]; [18]
  promoter activity interaction Z-score: -0.386 ± 0.015
[6]; [19]
  promoter activity interaction Z-score: 0.119 ± 0.47
[6]; [20]
  promoter activity interaction Z-score: 0.316 ± 0.49
[6]; [21]
  promoter activity interaction Z-score: -0.271 ± 1.3
[6]; [22]
  promoter activity interaction Z-score: 0.345 ± 0.71
